Test results taken from PubChem BioAssay (NCATS).
Results filed as inconclusive are left out. A call without a number means that no potency is given here. Values without a mark were called inactive. Activity calls are given as the source filed them. Unless noted, calls follow the shape of the dose curve; as a rule, active = well fitted curve in the direction sought with a large enough effect; inconclusive = small, poorly fitted or top-dose-only effect, or another doubt; inactive = no such curve, though single readings can be large; an effect the other way counts as inactive or inconclusive.

How the values were obtained:
[1] = Cell Viability - Jurkat (AID 426;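 active = dose-dependent loss of cell ATP signal giving a full or clear fitted curve, ranked by lower potency value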; also: potency is read from the fitted curve at half-maximal effect); conditions: qHTS
How it was run: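 Jurkat (clone E6-1, human T-cell leukemia) cells, 5000/well in complete medium, were exposed to compound for 40 hr at 37 °C. Viability was read as intracellular ATP by CellTiter-Glo luminescence; AC50 came from Hill fits of concentration-response data.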

[2] = Cell Viability - LYMP2-001 (AID 921); conditions: LYMP2-001 lymphoblastoid cell viability; series mostly up to 92.2 µM; also: nearly all actives have a fitted effect of over 70% in size
How it was run: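 CellTiter-Glo luminescence (intracellular ATP) after 24 hr compound exposure at 37 C, 2500 lymphoblastoid cells/well in complete medium. AC50 fitted with standard Hill equation; tetraoctylammonium bromide positive control.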

[3] = MultiTox-Fluor Cytotoxicity Assay - LYMP1-002 - Dead Cells (AID 960); conditions: LYMP1-002 lymphoblastoid cells, dead-cell protease fluorescence; series mostly up to 46.1 µM; also: nearly all actives have a fitted effect of over 60% in size
How it was run: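 Human lymphoblastoid cells (LYMP1-002), 2500/well in complete medium, were exposed to compounds for 16 hr at 37 C. Dead-cell protease activity was read as bis-AAF-R110 fluorescence (Ex/Em 485/520), normalized to DMSO and 15 uM tetraoctylammonium bromide; AC50 from Hill fits.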

[4] = Cell Viability - LYMP1-003 - Assay at 40 hr (AID 964); conditions: LYMP1-003 lymphoblastoid viability; series mostly up to 92.2 µM; also: nearly all actives have a fitted effect of over 60% in size
How it was run: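 Human lymphoblastoid LYMP1-003 cells, 2500/well in complete medium, rested 5 hr at 37 C, then exposed to compounds for 40 hr at 37 C. Viability read as intracellular ATP by CellTiter-Glo luminescence; AC50 from Hill fits of concentration-response data.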

[5] = Cell Viability - LYMP2-003 (AID 965); conditions: LYMP2-003 lymphoblastoid cell viability; series mostly up to 92.2 µM;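 also: cells exposed to compounds for 24 h before reading; nearly all actives have a fitted effect of over 50% in size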
How it was run: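 CellTiter-Glo luminescence (cellular ATP) after 24 h compound exposure at 37 C in complete medium; 2500 cells/well, 5 h settling beforehand. Concentration-response fitted to standard Hill equation for AC50. Tetraoctylammonium bromide served as positive control.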

[6] = Cell Viability - LYMP2-005 (AID 967); conditions: LYMP2-005 lymphoblastoid cell viability; series mostly up to 92.2 µM
How it was run: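 Steps: seed 2500 LYMP2-005 cells/well, incubate 5 h at 37 C, add compound, incubate 24 h at 37 C, add CellTiter-Glo, wait 30 min at RT, read luminescence. Concentration-response data fitted to Hill equation for AC50.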

[7] = Cell Viability - LYMP2-011 (AID 969); conditions: LYMP2-011 lymphoblastoid cells viability; series mostly up to 92.2 µM; also: nearly all actives have a fitted effect of over 60% in size
How it was run: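 Human lymphoblastoid cells (2500/well) were plated in complete medium, preincubated 5 hr at 37 C, then exposed to compounds for 24 hr at 37 C. Intracellular ATP was read by CellTiter-Glo luminescence, and AC50 came from Hill-equation concentration-response fits.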

[8] = Cell Viability - LYMP2-013 (AID 970); conditions: LYMP2-013 lymphoblastoid cells viability; series mostly up to 92.2 µM; also: nearly all actives have a fitted effect of over 55% in size
How it was run: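 Human lymphoblastoid cells, 2500/well, were preincubated 5 hr at 37 C, then treated with compounds for 24 hr at 37 C in complete medium. Intracellular ATP was read by CellTiter-Glo luminescence; AC50 from Hill-equation fits of concentration-response data.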

[9] = Cell Viability - LYMP2-017 (AID 972); conditions: LYMP2-017 lymphoblastoid cell viability; series mostly up to 92.2 µM; also: nearly all actives have a fitted effect of over 55% in size
How it was run: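 Human lymphoblastoid cells (2500/well) were seeded in complete medium, held 5 hr at 37 C, then exposed to compounds for 24 hr at 37 C. Intracellular ATP was read by CellTiter-Glo luminescence after 30 min at room temperature, with AC50 values from Hill-equation fits.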

[10] = Cell Viability - LYMP2-019 (AID 973); conditions: LYMP2-019 lymphoblastoid cell line viability; series mostly up to 92.2 µM; also: nearly all actives have a fitted effect of over 55% in size
How it was run: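 Human lymphoblastoid cells were seeded at 2500 cells/well, preincubated 5 hr at 37 C, then exposed to compounds for 24 hr at 37 C in complete medium. Intracellular ATP was measured by CellTiter-Glo luminescence; AC50 from Hill fits.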

[11] = Cell Viability - LYMP2-021 (AID 974); conditions: LYMP2-021 lymphoblastoid cells viability; series mostly up to 92.2 µM;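 also: compound exposure lasts 24 hours at 37 °C; nearly all actives have a fitted effect of over 55% in size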
How it was run: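 Human lymphoblastoid cells (2500/well) were preincubated 5 hr at 37 C, then exposed to compounds for 24 hr at 37 C in complete medium. Intracellular ATP was read by CellTiter-Glo luminescence; AC50 came from Hill-equation fits of concentration-response data.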

[12] = Cell Viability - LYMP2-023 (AID 975); conditions: LYMP2-023 lymphoblastoid cell viability; series mostly up to 92.2 µM
How it was run: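 Human lymphoblastoid cells (2500/well) were preincubated 5 hr at 37 C, then exposed to compounds for 24 hr at 37 C in complete medium. Cellular ATP was read by CellTiter-Glo luminescence, and AC50 came from Hill-equation fits.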

[13] = Cell Viability - LYMP2-010 (AID 981); conditions: LYMP2-010 lymphoblastoid cell viability, qHTS; series mostly up to 92.2 µM; also: nearly all actives have a fitted effect of over 55% in size; also: potency is read from the fitted curve at half-maximal effect
How it was run: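 Human lymphoblastoid LYMP2-010 cells (2500/well) were preincubated 5 hr at 37 C, then exposed to compounds for 24 hr at 37 C in complete medium. Intracellular ATP was measured by CellTiter-Glo luminescence after 30 min at room temperature; AC50 from Hill-fitted concentration-response.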

[14] = Cell Viability - LYMP2-014 (AID 983); conditions: LYMP2-014 lymphoblastoid cells, viability qHTS; series mostly up to 92.2 µM; also: nearly all actives have a fitted effect of over 50% in size
How it was run: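 Human lymphoblastoid cells (2500/well) were pre-incubated 5 hr at 37 C, then exposed to compounds in complete medium for 24 hr at 37 C. Intracellular ATP was read by CellTiter-Glo luminescence after 30 min at room temperature; AC50 from Hill fits.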

[15] = Cell Viability - LYMP2-016 (AID 984); conditions: LYMP2-016 lymphoblastoid cell viability, qHTS; series mostly up to 92.2 µM; also: nearly all actives have a fitted effect of over 55% in size
How it was run: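 qHTS, 1536-well: 2500 LYMP2-016 cells/well, 5 hr 37 C, compound added, 24 hr 37 C, CellTiter-Glo 30 min RT, luminescence. Tetraoctylammonium bromide positive control. AC50 via Hill fit.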

[16] = Cell Viability - LYMP2-020 (AID 986); conditions: series mostly up to 92.2 µM; also: nearly all actives have a fitted effect of over 55% in size
How it was run: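 Human lymphoblastoid cells, 2500/well, were pre-incubated 5 hr at 37 C, then exposed to compounds for 24 hr at 37 C in complete medium. Intracellular ATP was read by CellTiter-Glo luminescence, and AC50 was derived by Hill fitting of concentration-response data.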

[17] = Cell Viability - LYMP2-022 (AID 987); conditions: LYMP2-022 lymphoblastoid cell viability; series mostly up to 92.2 µM; also: nearly all actives have a fitted effect of over 55% in size
How it was run: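 Human lymphoblastoid cells, 2500/well, preincubated 5 hr at 37 C, then exposed to compounds over a concentration range for 24 hr at 37 C in complete medium. Viability read as intracellular ATP by CellTiter-Glo luminescence after 30 min at room temperature; AC50 from Hill fits.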

[18] = Cell Viability - LYMP2-024 (AID 988); conditions: LYMP2-024 lymphoblastoid cell viability; series mostly up to 92.2 µM; also: nearly all actives have a fitted effect of over 60% in size
How it was run: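 Human lymphoblastoid cells (2500/well) in complete medium were preincubated 5 hr at 37 C, then exposed to compounds for 24 hr at 37 C. Intracellular ATP was read by CellTiter-Glo luminescence; AC50 from Hill-equation fits of concentration-response data.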

[19] = qHTS assay for small molecule disruptors of the mitochondrial membrane potential - 1 hr assay (AID 651754; calls by dose curve; also: nearly all actives have a fitted effect of over 35% in size); conditions: series mostly up to 92.2 µM
How it was run: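 HepG2 cells, attached overnight at 37C, were exposed to compound or DMSO vehicle for 1 hr at 37C, 5% CO2, then stained with Mito-MPS dye for 30 min. Red aggregate versus green monomer fluorescence reports membrane potential.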

[20] = biological target: Tumor necrosis factor (Homo sapiens) (UniProt P01375); experiment: qHTS assay to identify small molecules that stimulate Tumor Necrosis Factor-alpha (TNF-alpha) secretion (AID 651757; active = well fitted curve in the direction sought with a large enough effect in the signal ratio; the % refers to the signal ratio); conditions: Human cells, HTRF 665/615 ratio; series mostly up to 92.2 µM
Sequence of Tumor necrosis factor (Homo sapiens) (P01375 whole entry, looked up): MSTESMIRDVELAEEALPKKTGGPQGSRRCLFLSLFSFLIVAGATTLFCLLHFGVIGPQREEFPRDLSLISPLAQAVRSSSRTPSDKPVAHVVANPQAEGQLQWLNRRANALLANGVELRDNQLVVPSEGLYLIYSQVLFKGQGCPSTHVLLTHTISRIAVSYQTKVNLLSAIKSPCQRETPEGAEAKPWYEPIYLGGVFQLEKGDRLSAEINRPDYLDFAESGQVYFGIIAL
How it was run: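 THP-1 cells were exposed to compounds for 17 hrs at 37 C, after which secreted TNF-alpha was measured by homogeneous HTRF (TR-FRET) using cryptate- and XL665-labeled anti-TNF-alpha antibodies, read after 3 hr at room temperature.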

SMILES: NC(=S)Nc1ccccc1
- Potency [1]: > 92 µM
- Potency [2]: inactive
- Potency [3]: inactive
- Potency [4]: inactive
- Potency [5]: inactive
- Potency [6]: inactive
- Potency [7]: inactive
- Potency [8]: inactive
- Potency [9]: inactive
- Potency [10]: inactive
- Potency [11]: inactive
- Potency [12]: inactive
- Potency [13]: inactive
- Potency [14]: inactive
- Potency [15]: inactive
- Potency [16]: inactive
- Potency [17]: inactive
- Potency [18]: inactive
- Potency [19]: inactive
- outcome [20]: inactive

SMILES: Brc1ccccc1
- Potency [1]: > 92 µM
- Potency [2]: inactive
- Potency [3]: inactive
- Potency [4]: inactive
- Potency [5]: inactive
- Potency [6]: inactive
- Potency [7]: inactive
- Potency [8]: inactive
- Potency [9]: inactive
- Potency [10]: inactive
- Potency [11]: inactive
- Potency [12]: inactive
- Potency [13]: inactive
- Potency [14]: inactive
- Potency [15]: inactive
- Potency [16]: inactive
- Potency [17]: inactive
- Potency [18]: inactive
- Potency [19]: inactive
- outcome [20]: inactive

SMILES: ClCBr
- Potency [1]: > 92 µM
- Potency [3]: inactive
- Potency [4]: inactive
- Potency [5]: inactive
- Potency [6]: inactive
- Potency [7]: inactive
- Potency [8]: inactive
- Potency [9]: inactive
- Potency [12]: inactive
- Potency [17]: inactive
- Potency [18]: inactive
- Potency [19]: inactive
- outcome [20]: inactive

SMILES: [O-][Br+2]([O-])O
- Potency [1]: > 92 µM
- Potency [2]: inactive
- Potency [3]: inactive
- Potency [4]: inactive
- Potency [5]: inactive
- Potency [6]: inactive
- Potency [7]: inactive
- Potency [8]: inactive
- Potency [9]: inactive
- Potency [10]: inactive
- Potency [11]: inactive
- Potency [12]: inactive
- Potency [13]: inactive
- Potency [14]: inactive
- Potency [15]: inactive
- Potency [16]: inactive
- Potency [17]: inactive
- Potency [18]: inactive
- Potency [19]: inactive
- outcome [20]: inactive

SMILES: ClC(Cl)(Cl)c1ccccc1
- Potency [1]: > 92 µM
- Potency [2]: inactive
- Potency [3]: inactive
- Potency [4]: inactive
- Potency [5]: inactive
- Potency [6]: inactive
- Potency [7]: inactive
- Potency [8]: inactive
- Potency [9]: inactive
- Potency [10]: inactive
- Potency [11]: inactive
- Potency [12]: inactive
- Potency [13]: inactive
- Potency [14]: inactive
- Potency [15]: inactive
- Potency [16]: inactive
- Potency [17]: inactive
- Potency [18]: inactive
- Potency [19]: inactive
- outcome [20]: inactive

SMILES: C=CC1CC=CCC1 (stereo unspecified)
- Potency [1]: > 92 µM
- Potency [2]: inactive
- Potency [3]: inactive
- Potency [4]: inactive
- Potency [5]: inactive
- Potency [6]: inactive
- Potency [7]: inactive
- Potency [8]: inactive
- Potency [9]: inactive
- Potency [10]: inactive
- Potency [11]: inactive
- Potency [12]: inactive
- Potency [13]: 39.8 µM (active)
- Potency [14]: inactive
- Potency [15]: inactive
- Potency [16]: inactive
- Potency [17]: inactive
- Potency [19]: inactive
- outcome [20]: inactive

SMILES: Clc1cccc(C(Cl)(Cl)Cl)n1
- Potency [1]: > 92 µM
- Potency [2]: inactive
- Potency [4]: inactive
- Potency [5]: inactive
- Potency [6]: inactive
- Potency [7]: inactive
- Potency [8]: inactive
- Potency [9]: inactive
- Potency [10]: inactive
- Potency [11]: inactive
- Potency [12]: inactive
- Potency [13]: inactive
- Potency [14]: inactive
- Potency [15]: inactive
- Potency [16]: inactive
- Potency [17]: inactive
- Potency [18]: inactive
- Potency [19]: inactive
- outcome [20]: inactive

SMILES: C[C@]12CC[C@H]3[C@@H](CCC4=CC(=O)CC[C@@]43C)[C@@H]1CC[C@@H]2O
- Potency [1]: > 92 µM
- Potency [2]: inactive
- Potency [3]: inactive
- Potency [4]: inactive
- Potency [5]: inactive
- Potency [6]: inactive
- Potency [7]: inactive
- Potency [8]: inactive
- Potency [9]: inactive
- Potency [10]: inactive
- Potency [11]: inactive
- Potency [12]: inactive
- Potency [13]: inactive
- Potency [14]: inactive
- Potency [15]: inactive
- Potency [16]: inactive
- Potency [17]: inactive
- Potency [18]: inactive
- Potency [19]: inactive
- outcome [20]: inactive
